GAA spleen mod: inhibits or activates alpha-glucosidase in human spleen homogenate; hit rate 0.006% among 240,000; human spleen homogenate, 4-MU-alpha-glucoside fluorescence; Potency, µM (titrated, usually from 79.9 µM), most hits filed as inhibitors; AID 2112; P10253
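Human spleen homogenate (1 ug) with 4-methylumbelliferyl-alpha-D-glucopyranoside (1 mM final) in 50 mM citrate/phosphate pH 5.0, 0.01% Tween-20; 40 min at 37 C. Stopped at pH 10; 4-MU fluorescence Ex 365/Em 440 nm; AC50 by Hill fit.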
GLA spleen mod: alpha-galactosidase A (human) modulation | human spleen homogenate, 4MU-alpha-Gal fluorescence, 40 min | Potency, µM (titrated, usually from 80 µM), most hits filed as inhibitors | hit rate 0.008% among 240,000 | P06280
Target sequence (P06280 32-429 limits assumed): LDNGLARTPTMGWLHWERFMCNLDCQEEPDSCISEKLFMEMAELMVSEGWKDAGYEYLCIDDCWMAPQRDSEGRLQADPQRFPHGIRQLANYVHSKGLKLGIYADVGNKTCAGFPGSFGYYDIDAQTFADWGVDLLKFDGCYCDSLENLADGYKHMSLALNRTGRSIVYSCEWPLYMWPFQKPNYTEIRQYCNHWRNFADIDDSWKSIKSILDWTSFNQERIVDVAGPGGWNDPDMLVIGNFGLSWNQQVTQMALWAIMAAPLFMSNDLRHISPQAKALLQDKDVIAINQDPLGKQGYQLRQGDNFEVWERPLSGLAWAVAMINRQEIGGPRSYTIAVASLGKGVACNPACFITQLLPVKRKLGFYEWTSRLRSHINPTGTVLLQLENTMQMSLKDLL
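Fluorogenic readout (Ex 365/Em 440 nm) of 4-methylumbelliferone released from 1 mM 4-MU-alpha-galactoside by spleen homogenate, 40 min at 37C, pH 5.0. Data normalized to no-enzyme and enzyme controls; Hill-equation AC50 from compound titrations.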
GLA inh pH 4.5: alpha-galactosidase A (human) inhibition, pH 4.5 | P06280 | purified enzyme, 4-MU-alpha-Gal fluorescence, pH 4.5 | activity change, negative = inhibition, % at 105 µM | 230,000 tested, under 10 active | AID 1467
GAA glycogen: alters human alpha-glucosidase cleavage of glycogen; P10253; Potency, µM (titrated, usually from 76.4 µM), usual class: inhibitors; hit rate 0.38% among 300,000; recombinant GAA, glycogen substrate, Amplex Red glucose oxidase fluorescence; AID 2100;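 note: the screen sought inhibitors and activators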
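Natural-substrate format: glycogen cleavage by 4 nM human enzyme, glucose read by Amplex Red coupling (Ex 573, Em 610 nm). Normalized to enzyme and no-enzyme controls.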
N370S GC: inhibits or activates N370S mutant glucocerebrosidase; Potency, µM (series often up to 59.4 µM), usual class: inhibitors; N370S GC spleen homogenate, 4MU-glucoside fluorescence; hit rate 0.092% among 330,000
GAA inhib: inhibitors of human lysosomal alpha-glucosidase | P10253 | purified human GAA, 4-MU-alpha-glucoside fluorescence | Potency, µM (highest dose often 76.9 µM), usual class: inhibitors | hit rate 0.005% among 200,000
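Fluorescence at Ex 365/Em 440 nm from 4-methylumbelliferone reported enzyme activity after 20 min at room temperature. Reactions used 4 nM enzyme and 400 uM substrate at pH 5.0; curves fitted with the Hill equation.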
Numbers stand for hits; 0 = inactive; ? = inconclusive; - = no result given; [ ] = another dose, or the depositor's remark. This is a sample that favours compounds with a hit; in the whole collection about 0.41% have one here. Calls come from the whole dose curve; as a rule, active = well fitted curve in the direction sought with a large enough effect; inconclusive = small, poorly fitted or top-dose-only effect, or another doubt; inactive = no such curve, though single readings can be large; an effect the other way counts as inactive or inconclusive.

SMILES | GAA spleen mod | GLA spleen mod | GLA inh pH 4.5 | GAA glycogen | N370S GC | GAA inhib
CCNc1ccc(C(=O)O)cc1N | 0 | 0 | 0 | ? | 0 | 0
O=C(O)c1ccc(/C=N/n2cc(-c3ccccc3)[nH]c2=S)cc1 | 0 | 0 | 0 | 28.2µM | 0 | -
Cc1ccc(Nc2nc3c([nH]2)c(=O)n(C)c(=O)n3C)cc1 | 0 | 0 | 0 | 20µM | 0 | 0
CNc1nc2c3ccccc3n(C(C)=O)c2s1 | 0 | 0 | 0 | 24.9µM | 0 | 0
Cc1cccc(Cn2c(C)c(C)c3cc(C(=O)NCCN4CCOCC4)ccc32)c1 | - | - | - | 0 | ? | -
Cc1ccccc1/C=N/Nc1nc2ccccc2[nH]1 | 0 | 0 | 0 | ? | 0 | 0
O=C(CCC(=O)N1CCN(c2ccc(O)cc2)CC1)c1cccs1 | 0 | 0 | 0 | 11µM | 0 | -
O=C(OC1Cc2c(O)cc(O)cc2OC1c1cc(O)c(O)c(O)c1-c1c(C2Oc3cc(O)cc(O)c3CC2OC(=O)c2cc(O)c(O)c(O)c2)cc(O)c(O)c1O)c1cc(O)c(O)c(O)c1 (configuration not stated) | 0 | 0 | 0 | - | 0 | -
COc1ccc(/C=N/Nc2nonc2N)c(OC)c1 | 0 | 0 | 0 | 35.2µM | 0 | 0
COC(=O)C1=C(C)NC(C)=C(C(=O)NCCCN2CCC(c3ccccc3)(c3ccccc3)CC2)C1c1ccc([N+](=O)[O-])cc1 (configuration not stated) | 0 | 0 | - | - | 0 | -
C#CCOCCOCCOCCNc1nc(N2CCN(C(=O)CCCCCCCCCCNC(=O)[C@H](CCCCN)n3cc(C)nn3)CC2)nc(N2CCN(C(=O)CCCCCCCCCCNC(=O)[C@H](CCCN=C(N)N)n3cc(C[C@@H](C)CC)nn3)CC2)n1 | - | - | - | - | 7.9µM | -
CC(=O)c1ccc(N2CCN(S(=O)(=O)c3ccc4c(c3)NC(=O)CO4)CC2)cc1 | - | - | - | 0 | 0 | -
O=C(O)c1ccc(O)c(O)c1 | 0 | 0 | 0 | 5µM | 0 | 0
CC[C@H](C)Cc1cn([C@@H](CCCN=C(NC(=O)OC(C)(C)C)NC(=O)OC(C)(C)C)C(=O)NCCCCCCCCCCC(=O)N2CCN(C(=O)OC(C)(C)C)CC2)nn1 | - | - | - | - | 16µM | -
CCn1c(C)c(/C=N/Nc2nc3ccccc3s2)c2ccccc21 | 0 | 0 | 0 | 25µM | 0 | 0
O=C(/C=C/c1ccc(O)c(O)c1)c1ccccc1O | 0 | 0 | 0 | 7.9µM | 0 | -
Cc1ccc(S(=O)(=O)c2nnn3c2nc(NCc2ccc4c(c2)OCO4)c2sccc23)cc1C | - | - | - | 0 | - | -
Nc1cc(C(=O)O)ccc1Nc1ccccc1 | 0 | 0 | 0 | 12µM | 0 | ?
Cc1ccc2c(c1)c(CC(NC(=O)c1ccccc1Oc1ccccc1)C(=O)O)cn2C(=O)OCc1ccccc1 (configuration not stated) | 0 | 0 | - | - | 0 | -
NCCCC[C@H](NC(=O)[C@@H](Cc1ccccc1)NC(=O)[C@H](Cc1c[nH]c2ccccc12)NC(=O)[C@@H](CCCCN)NC(=O)[C@@H](Cc1c[nH]c2ccccc12)NC(=O)[C@@H](N)Cc1cnc[nH]1)C(N)=O | 0 | 0 | - | - | 0 | -
CN(C)c1ccc(CNC(=O)C2(C)C=CCN2C(=O)c2ccccc2)cc1 (configuration not stated) | 0 | 0 | 0 | - | 0 | -
COc1ccc(N2CCN(Cc3nc(N)nc(Nc4ccccc4OC)n3)CC2)cc1 | 0 | 0 | 0 | 39.8µM | 0 | 0
CC(=O)NNC(=O)c1cc2sccc2s1 | 0 | 0 | 0 | 0 | 0 | ?
Cc1ccc(S(=O)(=O)Nc2nc(C)c(C(=O)NN)s2)cc1 | 0 | 0 | 0 | 32µM | 0 | -
Cc1cc(C)cc(N(CC(=O)O)S(=O)(=O)c2c(C)[nH]c(=O)[nH]c2=O)c1 | 0 | 0 | 0 | 0 | 0 | 0
SMILES | GAA spleen mod | GLA spleen mod | GLA inh pH 4.5 | GAA glycogen | N370S GC | GAA inhib
Cc1ccc(NC(=S)NNC(=O)c2c(Cl)c(C)nn2C)cc1 | 0 | 0 | 0 | ? | 0 | 0
Cc1c(CC(=O)N2CCCCC2)c(=O)oc2c(C)c3occ(C(C)(C)C)c3cc12 | - | - | - | 0 | - | -
N#Cc1c(N)nc(N)nc1Nc1ccc(Br)cc1 | 0 | 0 | 0 | 0 | 0 | 0
CCOC(=O)c1cc(-c2ccc(OC)cc2)nc2c1c(C)nn2CCC#N | 0 | ? | 0 | 0 | 0 | 0
COCCNc1c(-c2ccc(O)cc2)nc2ccc(Cl)cn12 | 0 | 0 | 0 | 10µM | ? | 0
O=C1OCC(CO)(CO)N=C1NNc1ccccc1[N+](=O)[O-] | 0 | 0 | 0 | ? | 0 | -
COC(=O)C1=C(C)N(Cc2ccccc2)[C@]23O[C@](C(=O)OC)(C(=O)N2C1c1ccccc1)C(C(=O)OC)=C3C(=O)OC (some centres not stated) | 0[17.4 µM] | 0[17.5 µM] | - | - | 0[12.8 µM] | -
Oc1ccc(-c2csc(-c3cccnc3)n2)cc1O | 0 | 0 | 0 | 7.08µM | 0 | -
c1ccc(-c2ccc(N3CC4(CCNCC4)C3)cc2)cc1 | 0 | 0 | - | - | ? | -
Cc1ccc(S(=O)(=O)Nc2cc(Cl)c(O)cc2C)cc1 | 0 | 0 | 0 | 22µM | 0 | 0
Fc1ccc(CNc2nc(-c3ccccc3)nc3ccccc23)cc1 | 0 | 0 | 0 | 0 | 14µM | 0
O=C(O)CC1=C(O)C(=O)N(c2ccccc2)C1c1ccc(Br)cc1 (configuration not stated) | 0 | 0 | 0 | 24.9µM | 0 | 0

Screening data as filed in PubChem BioAssay.
